Screening data as filed in PubChem.
The sample as a whole holds a higher share of hits than the screen did.
Tg IFNy HTS: inhibitors of Toxoplasma gondii growth with IFN-gamma; Toxoplasma gondii growth in IFN-gamma-treated host cells; stronger effect = lower value; activity change, negative = inhibition, % (concentration not given with the values); 69,000 tested, 3.8% active; AID 1259416; in the data active means activity change below about -70%, passing the limit was not always enough;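 further: host cells are HeLa cells infected with Toxoplasma gondii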
* marks the source's active call; other numbers are inactive results; ! = not active in a repeat.

SMILES	Tg IFNy HTS
CCc1ccccc1NC(=O)N1CCc2nc(-c3cccc(OC)c3)sc2C1	30
Cc1occc1C(=O)N1CC[C@@H]2CN(c3ncccn3)CCO[C@H]2C1	-11
COc1ccc2c(c1)NC1(CCN(S(=O)(=O)c3cc(Cl)ccc3OC)CC1)c1cccn1-2	1
O=C(CSc1nc2cccnc2n1-c1ccc(F)cc1)NCc1ccco1	3
Fc1ccc(CN2CCO[C@H]3[C@H]2CC[C@H]3OCCCn2cccn2)cc1	-94*
CCOC(=O)c1cc(C#N)c(Sc2nnc(SC)s2)nc1C(F)(F)F	-32
COc1ccc(NC(=O)Cn2c(=O)cc(C(=O)N3CCCCC3)c3ccccc32)cc1	14
O=C(Cn1nnc(-c2ccccc2)n1)NCc1cc(Cl)c2c(c1)OCCCO2	3
O=C(NC1CCC1)[C@H]1C[C@H]2CN(Cc3ccccc3)C[C@H]1O2	18
CC(C)(C)c1ccc(C(=O)N2NC(=Nc3ccccc3)SC2(C)C)cc1	-87*
CSc1nncc(-c2ccc(Cl)cc2)n1	-41
C=CCN1CCOCC2(C1)CN(Cc1cnn(C)c1)CCO2 (centres undefined)	-26
C=CCN(CC#Cc1ccccc1)Cc1cccc2c1OCO2	-25
Cc1ccc(-c2nc(Cn3nnc(C(=O)NCc4ccc(C(C)C)cc4)c3C)c(C)o2)cc1	-9
Nc1ccccc1NC(=O)c1ccc(CNc2nccc(-c3cccnc3)n2)cc1	-79*!
CC(c1ccccc1)n1c(SCC(=O)c2csc3ccccc23)n[nH]c1=O (centres undefined)	-79*
CCCN1CCCn2c(nc(CNC(=O)c3cnoc3C)cc2=O)C1	8
Clc1ccc(/C=C2\CCCC3C2=NNC3c2ccc(Cl)cc2)cc1 (centres undefined)	-92*
Cc1cc(N2CCC3(CCCO3)CC2)c2ccccc2n1	-13
CCC(=O)c1ccc(OCC(O)CN2CCN(c3ccccc3)CC2)cc1 (centres undefined)	12
Cc1cccc(C(C(=O)NCc2nnc3n2CCCCC3)N(C)C)c1 (centres undefined)	5
Cn1c(C(F)(F)F)nc2ccccc21	-10
CCc1ccc(Nc2nc(-c3nnc(-c4ccccc4)o3)nc3ccccc23)cc1	7
CN(C)CCNC(=O)c1cc(-c2cnc(N3CCOCC3)nc2)cn1C	5
Cc1cccc(NC(=O)N2CCn3cnc(COCC4CC4)c3C2)c1	108
SMILES	Tg IFNy HTS
COc1ccc(S(=O)(=O)Nc2ccc3c(c2)C(=O)N([C@@H](C)CO)C[C@H](C)[C@@H](CN(C)S(=O)(=O)c2ccc(Cl)cc2)OCCCC[C@@H](C)O3)cc1	-113*
CC1=C(C(=O)NCCCN2CCOCC2)C2(CCN(S(=O)(=O)c3cccs3)CC2)OC1=O	58
Cc1cc(CNCC2Cn3nnc(C)c3CO2)oc1C (centres undefined)	39
COc1ccccc1-c1ccc2c(c1)[C@@H]1[C@@H](CCN1S(=O)(=O)c1ccc(C)cc1)[C@H](CO)N2	-78*
CCNc1ncc(CN(C)Cc2cccc3ncccc23)cn1	-30
CC(Cn1cncn1)Nc1ccc(-c2nc(-c3ccccc3F)no2)cn1 (centres undefined)	175
Cc1cc(CN(C)CC2(O)CCCN(Cc3ccc(C(C)C)cc3)C2=O)no1 (centres undefined)	-2
COCCC(=O)NCC1Cn2nnc(-c3cncnc3)c2CO1 (centres undefined)	3
COc1cc(-c2nccnc2OC)cc(OC)c1OC	9
CC(C)c1ccc(NS(=O)(=O)c2cc3c4c(c2)CCC(=O)N4CCC3)cc1	2
CCc1ccc(CN2CCC(N3CCCC(C(=O)N4CCCC4)C3)CC2)o1 (centres undefined)	-5
O=C(NC(=O)c1ccc(C(F)(F)F)cc1)NN1CCCCCC1	-77*
Cc1cc(C(=O)Nc2ccc3c(c2)C(=O)N(C)[C@H]2CC[C@H](CC(=O)NCc4ccc(-c5ccccc5)cc4)O[C@H]2CO3)no1	-62
COc1cccc(CC(=O)Nc2ccc(-c3nc(Cn4cccn4)c(C)o3)cc2)c1	-44
Cc1ccc2c(c1C)-n1cccc1C1(CCN(C(=O)c3ccc(Cl)cc3)CC1)N2	12
O=C(Cn1c(=O)c(S(=O)(=O)c2ccccc2)cc2ccccc21)NC1CCCC1	14
Cc1cc(C)cc(C(=O)Nc2ccc(-c3nc(Cn4nc(C)cc4C)c(C)o3)cc2)c1	-97*
CCc1ccc(C2CC(=O)c3c(ccc4ccccc34)N2)cc1 (centres undefined)	21
Cc1oc(-c2ccc(C(=O)NCc3ccccc3Cl)cc2)nc1CN1CCc2ccccc21	-49
CCc1nnc(NC(=O)CSc2nc3cccnc3n2Cc2ccccc2)s1	-83*
OC1(c2cccc(C(F)(F)F)c2)CCN(Cc2ccc3[nH]ccc3c2)CC1	-40
O=C(Nc1ccccc1)c1cc2n(n1)CCN(C(=O)c1csnn1)C2	39
O=C(c1cc(C(F)(F)F)cc(C(F)(F)F)c1)N1CC=CCC1	22
COC(=O)CCC(=O)N1CCc2c([nH]c3ccccc23)C1c1ccc(SC)cc1 (centres undefined)	57
CCOc1ccccc1NC(=O)Cn1ncc2c(N3CCN(c4ccccn4)CC3)ncnc21	-21
Cc1cccnc1N1CCN(C(=O)[C@H]2Cc3ccccc3CN2)CC1	26
